# Measurements reported in PubChem BioAssay (EPA / NIEHS).
# Results filed as inconclusive are left out. Activity calls are given as the source filed them. How the source made its calls: active means hit-call score of the fitted dose curve at least 0.9, where 1 is the maximum; inconclusive means response in the unintended direction; inactive means score below 0.9.
# Molecular target: human Protein Tyrosine Phosphatase Non-receptor Type 6 (PTPN6), PTPN6 (gene 5777) (UniProt P29350)
# Assay: NVS_ENZ_hPTPN6: NovaScreen (NVS) Enzymatic Assay for human Protein Tyrosine Phosphatase Non-receptor Type 6 (PTPN6) (AID 2283210)
# Procedure, shortened: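 Recombinant human PTPN6 from SF9 cells, enzyme activity followed by fluorescence after mobility-shift separation of substrate and product at 1.33 h. Chemicals first tested at a single 25 uM in duplicate, then confirmed across concentration series; loss of signal relative to DMSO.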
# Chain of human Protein Tyrosine Phosphatase Non-receptor Type 6 (PTPN6), PTPN6 (gene 5777) (P29350 whole entry, looked up): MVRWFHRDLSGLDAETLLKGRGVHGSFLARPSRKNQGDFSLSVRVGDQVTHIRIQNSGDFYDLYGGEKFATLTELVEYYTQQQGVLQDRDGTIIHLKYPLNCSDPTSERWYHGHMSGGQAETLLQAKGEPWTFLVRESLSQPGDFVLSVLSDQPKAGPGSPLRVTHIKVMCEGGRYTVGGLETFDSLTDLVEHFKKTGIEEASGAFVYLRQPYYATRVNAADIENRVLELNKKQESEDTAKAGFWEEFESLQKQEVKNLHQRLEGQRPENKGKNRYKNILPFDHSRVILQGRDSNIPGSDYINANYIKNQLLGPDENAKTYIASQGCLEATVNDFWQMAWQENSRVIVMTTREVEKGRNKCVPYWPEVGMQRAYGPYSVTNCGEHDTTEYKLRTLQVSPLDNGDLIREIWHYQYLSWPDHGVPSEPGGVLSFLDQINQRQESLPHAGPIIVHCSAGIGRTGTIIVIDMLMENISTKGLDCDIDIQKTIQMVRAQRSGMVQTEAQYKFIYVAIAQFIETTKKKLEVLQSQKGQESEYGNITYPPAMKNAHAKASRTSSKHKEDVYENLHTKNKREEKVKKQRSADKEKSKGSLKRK
row,Structure (SMILES),outcome
1,O=C1CCCCCN1,inactive
2,O=c1n(CC2CO2)c(=O)n(CC2CO2)c(=O)n1CC1CO1 (stereo unspecified),inactive
3,NC(=O)NO,inactive
4,O=C1OC(=O)C2C3C=CC(C3)C12 (stereo unspecified),inactive
5,CC(C)CCCCCCCOC(=O)CCCCC(=O)OCCCCCCCC(C)C,inactive

# Molecular target: human Sirtuin 2 (SIRT2), SIRT2 (gene 22933) (UniProt Q8IXJ6)
# Sequence (Q8IXJ6 whole entry, looked up): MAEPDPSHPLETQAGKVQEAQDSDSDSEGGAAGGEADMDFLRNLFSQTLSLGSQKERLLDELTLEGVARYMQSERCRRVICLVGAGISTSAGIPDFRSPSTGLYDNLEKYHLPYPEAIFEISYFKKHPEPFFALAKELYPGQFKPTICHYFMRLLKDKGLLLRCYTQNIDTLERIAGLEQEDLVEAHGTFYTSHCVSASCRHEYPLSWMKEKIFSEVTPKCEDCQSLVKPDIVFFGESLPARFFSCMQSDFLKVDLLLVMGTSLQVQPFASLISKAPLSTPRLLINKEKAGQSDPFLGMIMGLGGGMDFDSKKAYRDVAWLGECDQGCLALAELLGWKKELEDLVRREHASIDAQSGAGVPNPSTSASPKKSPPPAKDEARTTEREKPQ
# Assay: NVS_ENZ_hSIRT2: NovaScreen (NVS) Enzymatic Assay for human Sirtuin 2 (SIRT2) (AID 2283217)
# Procedure: NVS_ENZ_hSIRT2 is a biochemical, single-readout assay that uses extracted gene-proteins in a cell-free assay. Measurements were taken 1 hour after chemical dosing in a 384-well plate.NVS_ENZ_hSIRT2 is one of one assay component(s) measured or calculated from the NVS_ENZ_hSIRT2 assay. It is designed to make measurements of enzyme activity, a form of enzyme reporter, as detected with fluorescence intensity signals by Fluorescence and electrophoretic mobility shift technology.Data from the assay component NVS_ENZ_hSIRT2 was analyzed into 1 assay endpoint. This assay endpoint, NVS_ENZ_hSIRT2, was analyzed in the positive analysis fitting direction relative to DMSO as the negative control and baseline of activity. Using a type of enzyme reporter, loss-of-signal activity can be used to understand changes in the enzymatic activity as they relate to the gene SIRT2. Furthermore, this assay endpoint can be referred to as a primary readout, because this assay has produced multiple assay endpoints where this one serves a enzymatic activity function. To generalize the intended target to other relatable targets, this assay endpoint is annotated to the hydrolase intended target family, where the subfamily is protein deacetylase.
# Binding assays used specific radioligands (tritiated, iodinated) with non-radioactive competitive displacement ligands in agonist or antagonist protocols (as indicated) and various reference compounds and inhibitors to titrate specific binding to receptors and transporters. Most enzyme assays (CYPs, kinases, phosphatases, proteases, HDACs) used recombinant protein and specific substrates (fluorescence mostly, some colorimetric and radioactive) and inhibitors, followed by a biochemical separation of substrate and product. All assays for the biochemical HTS were initially run in duplicate at a single concentration (10 uM for CYP450 assays and 25 uM for all others). Assay-chemical combinations meeting a pre-defined threshold (e.g., 30% inhibition and other criteria defined below) were then run in singleton concentration-response format with maximum concentration of 20 uM for CYPs and 50 uM for all others. Each assay was run with positive and negative controls, and concurrent controls on every plate. The follow-up (secondary) screen tested active chemical-pairs in concentration series, as well as a few additional assays not tested in the primary screen, some selected negative inactives, and several cases re-run in the concentration series for confirmatory purposes.
row,Structure (SMILES),outcome
1,CC(=O)OCCC(C)C,inactive
2,CNS(=O)(=O)c1cc(C(=O)N2CCC(CCN3C4CCC3CC(n3c(C)nc5ccccc53)C4)(c3cccc(F)c3)CC2)c(Cl)cc1F (stereo unspecified),inactive
3,Cc1c(-c2cccnc2)c2ccccc2n1CCCCC(=O)O,inactive

# Molecular target: human Sirtuin 1 (SIRT1), SIRT1 (gene 23411) (UniProt Q96EB6)
# Sequence (Q96EB6 whole entry, looked up): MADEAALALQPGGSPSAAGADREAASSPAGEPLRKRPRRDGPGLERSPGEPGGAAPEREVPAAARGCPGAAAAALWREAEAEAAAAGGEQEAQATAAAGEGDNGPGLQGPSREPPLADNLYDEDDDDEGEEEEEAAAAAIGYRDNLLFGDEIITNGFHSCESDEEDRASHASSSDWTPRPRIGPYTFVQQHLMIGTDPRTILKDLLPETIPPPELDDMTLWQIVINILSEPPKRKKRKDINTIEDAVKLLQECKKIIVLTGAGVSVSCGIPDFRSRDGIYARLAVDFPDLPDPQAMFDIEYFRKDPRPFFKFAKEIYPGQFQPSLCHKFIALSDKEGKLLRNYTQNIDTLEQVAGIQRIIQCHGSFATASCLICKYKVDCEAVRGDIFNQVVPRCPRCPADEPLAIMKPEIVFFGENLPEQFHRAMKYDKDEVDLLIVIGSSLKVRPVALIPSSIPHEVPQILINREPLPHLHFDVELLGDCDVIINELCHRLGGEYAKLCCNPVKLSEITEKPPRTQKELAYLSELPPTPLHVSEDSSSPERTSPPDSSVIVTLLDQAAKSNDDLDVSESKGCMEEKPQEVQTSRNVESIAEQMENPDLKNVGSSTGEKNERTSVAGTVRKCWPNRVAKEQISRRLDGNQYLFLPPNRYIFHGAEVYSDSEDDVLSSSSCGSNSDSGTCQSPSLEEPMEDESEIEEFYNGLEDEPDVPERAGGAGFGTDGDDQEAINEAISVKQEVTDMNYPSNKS
# Assay: NVS_ENZ_hSIRT1: NovaScreen (NVS) Enzymatic Assay for human Sirtuin 1 (SIRT1) (AID 2283219)
# Procedure, shortened: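 Cell-free recombinant SIRT1 with a fluorescent substrate; substrate and product separated by electrophoretic mobility shift and read by fluorescence intensity, 1 h after dosing. Primary screen at 25 uM in duplicate; hits re-run in concentration-response up to 50 uM, relative to DMSO.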
row,Structure (SMILES),outcome
1,Oc1ccc2c(c1)-c1ccccc1C2,inactive
2,Nc1cccc(N)c1,inactive
3,CNCc1ccc(NC(=O)c2c[nH]c3c2C(=O)CCC3)cc1,inactive
